Rows were chosen to be rich in hits. Some 3.1% of all compounds tested hit in one or more screens of this group.
TROY NFkB inh: blocks TROY-dependent signaling in reporter cells. Q293 LMP1-TROYcd NF-kB luciferase reporter, 4 h. inhibition, % at 10 µM. 360,000 compounds, 0.98% hits;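 active = compounds whose plate-normalised and pattern-corrected inhibition of the luciferase reporter signal at the single screening dose is 50% or more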
EBV LMP1 NFkB: Epstein-Barr LMP1 NF-kappaB reporter inhibition | AID 504558 | 350,000 compounds, 0.69% hits | inhibition, % at 12.5 µM | LMP1-induced NF-kappaB luciferase reporter cells, luminescence; in the data active = inhibition above about 41%; inconclusive = no clear call, values can overlap the other calls
LGR2 antag: blocks bursicon-induced cAMP signaling via Drosophila LGR2; HEK293 LGR2, CRE-luciferase, bursicon-stimulated, 4 h; inhibition, % at 9.99 µM; 380,000 compounds, 0.35% hits;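 active = drop in luminescence signal, shown as inhibition above about 50% in the replicate tests, limit read from the data, passing the limit was not always enough; inconclusive = probably only some replicates passing the limit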;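 note: agonist challenge used bursicon conditioned medium at about half maximal strength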
PAX8 inh HTS: inhibitors of PAX8 transcriptional activity in RMG-I cells; 360,000 compounds, 1.2% hits; RMG-I TPO-luciferase reporter, SteadyGlo, 24 h; inhibition, % at 12.6 µM;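 active = mean replicate inhibition at least 60% with every replicate also reaching 60%; inconclusive = only one of the two criteria is met; inactive = mean below 60% and not all replicates reaching 60%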;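 note: luciferase light reporting Pax8 driven TPO promoter activity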
TWEAK-Fn14 inh: inhibitors of TWEAK-Fn14 interaction signaling | 360,000 compounds, 2% hits | AID 1159606 | inhibition, % at 10 µM | TWEAK-stimulated Fn14 reporter cells, luciferase luminescence, 8 h; in the data active = inhibition above about 50%
EWS-Fli block: inhibitors of EWS/Fli oncoprotein transcriptional activity; A673 NR0B1-luciferase reporter, viability-normalised; inhibition, % at 12.6 µM; 350,000 compounds, 0.67% hits; AID 651661;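 active = mean inhibition of at least 50% after viability correction, with every replicate also passing that limit; inconclusive = mean reaches 50% but only one of two replicates passes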;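 note: firefly luciferase signal divided by Alamar Blue viability fluorescence both relative to DMSO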
Numbers stand for hits; – = inactive; ? = inconclusive; · = not tested or not shown.

SMILES	TROY NFkB inh	EBV LMP1 NFkB	LGR2 antag	PAX8 inh HTS	TWEAK-Fn14 inh	EWS-Fli block
CCOC(=O)c1ccsc1NC(=O)CCS(=O)(=O)c1ccccc1	–	–	–	64	–	–
Nc1[nH]c(C(=O)c2ccccc2)c(-c2ccc(Br)cc2)c1C(=O)c1ccc(Br)cc1	–	·	–	–	91	–
O=C1CN(S(=O)(=O)Cc2ccccc2)C[C@H]2[C@@H](c3ccc(C#CCC4CCCC4)cc3)[C@@H](CO)N12	·	·	–	–	·	–
COc1ccccc1-c1ccc(C2[C@H]3CNC[C@@H]2N3C(=O)Nc2ccccc2Cl)cc1 (stereo partly drawn)	·	·	–	–	·	62.1
N#C/C(=C/c1ccc(Sc2nc3ccccc3[nH]2)o1)c1ccccc1F	–	–	–	·	–	·
COc1ccccc1S(=O)(=O)N1CC[C@@H]2[C@@H](CO)Nc3ccc(-c4ccccc4)cc3[C@@H]21	·	·	–	70	·	–
COc1cc(/C=N\NC(=O)c2ccc(C)nc2)ccc1OC(=O)c1cccc(F)c1	–	–	–	–	72.5	–
COCCCNC(=O)C(=O)Nc1ccc2c(c1)N(S(=O)(=O)c1cccs1)CCC2	–	–	–	–	–	63
CCn1c2ccccc2c2cc(NC(=O)c3coc(=O)c(Br)c3)ccc21	–	·	·	–	74	–
Cc1ccc(C)c(N2C(=O)CC(Cc3ccccc3)C2=O)c1 (stereo not drawn)	–	75	–	–	–	–
COC(=O)C[C@H]1CC[C@H]2[C@@H](COc3ccc(NC(=O)Nc4ccc(C#N)cc4)cc3C(=O)N2C)O1	·	·	–	·	·	–
O=C(NC1CCCCCC1)c1cc2ccccc2oc1=O	–	–	–	–	53.9	–
CCCC(=O)N1CCC2(CC1)CN(C(=O)Cc1ccccn1)[C@H](CO)c1[nH]c3cc(OC)ccc3c12	·	·	–	·	·	–
COc1ccc2c3c(n(C)c2c1)[C@@H](CO)N(CC1CC1)CC31CCN(Cc2ccc(F)cc2)CC1	·	·	·	·	·	–
COc1cc(/C=C/C(=O)c2ccc(F)cc2)cc(OC)c1OC	–	–	·	–	84	–
C[C@@H](O)C#Cc1ccc2c(c1)O[C@@H](CN(C)Cc1ccc(-c3ccccc3)cc1)[C@@H](C)CN([C@@H](C)CO)S2(=O)=O	·	·	–	–	·	–
Cc1cc(N)n2nc(C)c(-c3ccc(Cl)cc3)c2n1	–	–	–	–	–	–
CC(C)CC#Cc1cnc2c(c1)C(=O)N([C@H](C)CO)C[C@H](C)[C@H](CN(C)Cc1cccc(C(=O)O)c1)O2	·	·	–	–	·	·
C[C@@H]1CCCCO[C@H](CN(C)Cc2ccc(Cl)c(Cl)c2)[C@H](C)CN([C@@H](C)CO)C(=O)c2cc(NS(=O)(=O)c3ccccc3)ccc2O1	·	·	–	–	·	–
CC(C)C#Cc1ccc2c(c1)O[C@H](CN(C)C(=O)NC(C)C)[C@H](C)CN([C@@H](C)CO)S2(=O)=O	·	·	–	–	·	–
C=CCN1C(=O)C2C(C(=O)NCc3ccccc3)C3C=CC2(O3)C1C(=O)NC(C)(C)C (stereo not drawn)	–	–	·	·	–	·
CO[C@H]1CN(C)C(=O)c2ccc(NC(=O)c3ccc4c(c3)OCO4)cc2OC[C@H](C)N(CCC(F)(F)F)C[C@H]1C	·	·	–	·	·	–
COc1ccc(NC(=O)CCC(=O)c2cccs2)c(OC)c1	–	–	·	·	57.0	·
CCCN(C)C[C@@H]1OCCCC[C@H](C)Oc2ccc(NC(=O)CCC(F)(F)F)cc2C(=O)N([C@H](C)CO)C[C@@H]1C	·	·	–	–	·	–
Cc1cc(Cl)n2nc(C)c(-c3ccc(Cl)cc3)c2n1	–	–	·	80.9	–	–
SMILES	TROY NFkB inh	EBV LMP1 NFkB	LGR2 antag	PAX8 inh HTS	TWEAK-Fn14 inh	EWS-Fli block
Cn1cccc1-c1cc(C(=O)N/N=C/c2cc(Br)ccc2O)[nH]n1	–	–	–	74.4	–	–
Cc1ccc(S(=O)(=O)N[C@@H]2C=C[C@@H](CC(=O)N3CCC(Cc4ccccc4)CC3)O[C@@H]2CO)cc1	·	·	–	90	·	–
CC(=O)c1ccc(Nc2nc(N3CCOCC3)nc(N3CCOCC3)n2)cc1	–	–	–	–	83	–
Cc1noc(C)c1S(=O)(=O)N(C)C[C@H]1OCCCC[C@H](C)Oc2ccc(NS(=O)(=O)c3ccccc3)cc2C(=O)N([C@@H](C)CO)C[C@@H]1C	·	·	–	–	·	–
Cc1ccc(S(=O)(=O)/N=C2/C=C(Sc3ncn[nH]3)C(=O)c3ccccc32)cc1	–	64	·	·	95	·
O=C(Nc1nnc(C2CC2)s1)C1CC(=O)N(c2ccc3c(c2)OCCO3)C1 (stereo not drawn)	51	–	–	·	78	·
CCCCCCCSc1nnc(-c2ccccc2N)c(=O)[nH]1	–	–	–	–	–	55.9
Cc1noc(C)c1S(=O)(=O)N(C)C[C@@H]1OCCCC[C@@H](C)Oc2ccc(NC(=O)Nc3cccc4ccccc34)cc2C(=O)N([C@H](C)CO)C[C@@H]1C	·	·	–	–	·	–
COc1ccc(N(CC(=O)Nc2ccc3c(c2)OCCO3)S(=O)(=O)c2c(C)noc2C)cc1	–	–	·	·	65.3	·
CCC(=O)Oc1ccc2c(C)cc(=O)oc2c1C(=O)c1ccccc1	–	–	–	88	–	–
Cc1cc2c(C)cc(=O)[nH]c2cc1NC(=O)CCl	–	–	–	–	–	–
c1ccc(CCN2CCN(c3ncnc4c3cnn4-c3ccccc3)CC2)cc1	–	–	·	–	–	·
CC(=O)[C@@]1(O)C(C)CC2C3C=C(C)C4=Cc5c(cnn5-c5ccccc5)C[C@]4(C)C3C(O)C[C@@]21C (stereo partly drawn)	53	–	–	–	–	–
COc1cccc2cc(C(=O)NC(C)c3ccccc3)c(=O)oc12 (stereo not drawn)	–	–	–	–	–	–
CN(C)CCOc1ccc2c(c1)C(=O)C(=Cc1ncc([N+](=O)[O-])n1C)C2	–	–	100	99	–	52
CCOC(=O)[C@@H]1[C@@H]2C=C[C@]3(O2)[C@H](C(=O)NCc2ccccc2)N(CCCCCCO)C(=O)[C@@H]13	·	·	·	109	·	–
COc1ccc(S(=O)(=O)N2CC[C@@H]3[C@@H](CO)Nc4ccc(C5=CCCCC5)cc4[C@@H]32)cc1	·	·	–	·	·	·
COc1ccccc1NS(=O)(=O)c1cccc(C(=O)N/N=C/c2ccc([N+](=O)[O-])o2)c1	–	–	–	93.0	–	–
CC(=O)N[C@H]1C=C[C@H](CC(=O)NCc2ccc(Cl)cc2)O[C@@H]1CO	·	·	–	–	·	–
Cc1cccc[n+]1CCCCCCCCCC[n+]1ccccc1C	–	–	–	–	–	–
CO[C@@H]1CN(C)C(=O)c2ccc(NC(=O)c3cccc(Oc4ccccc4)c3)cc2OC[C@H](C)NC[C@H]1C	·	·	–	–	·	70
O=C(COc1ccc(Cl)cc1Cl)NC(=O)N1CCCCC1	–	–	·	·	61	·
CC(C)N=C(N)N=C(N)Nc1ccc(Cl)cc1	–	–	–	–	–	–
CO[C@H]1CN(C)C(=O)c2cc(NC(=O)c3nc4ccccc4s3)ccc2OC[C@H](C)NC[C@H]1C	·	·	–	–	·	–
